# Results filed as inconclusive are left out. Active and inactive are the calls of the source. Rule for the calls, unless noted: active = hit-call score of the fitted dose curve at least 0.9, where 1 is the maximum; inactive = score below 0.9.
# Experiments:
# [1] = CCTE_Harrill_HTTr_Viability_DMEM_6hr: (Pilot) CCTE's 6-hour Cell Viability Assessment for the High-Throughput Transcriptomics (HTTr) Platform, in MCF-7 cells cultured in DMEM + 10% fetal bovine serum, Harrill Lab (AID 2283973)
# Summary of the method: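 Propidium iodide uptake imaged by high-content analysis after six hours of chemical treatment in an eight-concentration series. Cells: MCF-7 grown in DMEM with 10% fetal bovine serum; DMSO as baseline.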
# [2] = CCTE_Harrill_HTTr_Viability_DMEM_12hr: (Pilot) CCTE's 12-hour Cell Viability Assessment for the High-Throughput Transcriptomics (HTTr) Platform, in MCF-7 cells cultured in DMEM + 10% fetal bovine serum, Harrill Lab (AID 2283974)
# Summary of the method: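 Propidium iodide dye exclusion imaged by high-content microscopy after 12 h chemical exposure (eight concentrations) of MCF-7 cells grown in DMEM plus 10% FBS; values fitted in both directions relative to DMSO.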
# [3] = CCTE_Harrill_HTTr_Viability_DMEM_24hr: (Pilot) CCTE's 24-hour Cell Viability Assessment for the High-Throughput Transcriptomics (HTTr) Platform, in MCF-7 cells cultured in DMEM + 10% fetal bovine serum, Harrill Lab (AID 2283975)
# Summary of the method: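 Pilot study: propidium iodide dye exclusion, imaged by high content microscopy, after 24 h compound exposure (eight concentrations) in MCF-7 cultured in DMEM + 10% fetal bovine serum; DMSO served as negative control and baseline.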
# [4] = CCTE_Harrill_HTTr_Viability_PRF_DMEM_6hr: (Pilot) CCTE's 6-hour Cell Viability Assessment for the High-Throughput Transcriptomics (HTTr) Platform, in MCF-7 cells cultured phenol red-free DMEM + 10% charcoal-stripped fetal bovine serum, Harrill Lab (AID 2283976)
# Text: (§1) This is a cell-based assay that evaluates cell viability using high content imaging to evaluate membrane integrity using propidium iodide dye exclusion in a 384 well format.One of seven assay components measured from the CCTE_Harrill_HTTr_Viability assay. This was part of a pilot experiment. This is a cell-based assay that evaluates cell viability in MCF-7 cells cultured in phenol red-free DMEM + 10% charcoal-stripped fetal bovine serum. High content imaging is used to evaluate membrane integrity using propidium iodide dye exclusion. Measurements are taken at 6 hours after chemical dosing in 384-well format.The assay component endpoint CCTE_Harrill_HTTr_Viability_PRF_DMEM_6hr was analyzed with bidirectional fitting relation to DMSO as the negative control and baseline of activity. Using a type of viability reporter to understand changes in cytotoxicity, gain-of-signal activity can be used to evaluate membrane integrity using propidium iodide dye exclusion. To generalize the intended target to other relatable targets, this assay endpoint is annotated to cell cycle, where the subfamily is cytotoxicity.
# Chemicals were tested in MCF7 cells in an eight point dilution series with a six hour exposure duration.
# [5] = CCTE_Harrill_HTTr_Viability_PRF_DMEM_12hr: (Pilot) CCTE's 12-hour Cell Viability Assessment for the High-Throughput Transcriptomics (HTTr) Platform, in MCF-7 cells cultured in phenol red-free DMEM + 10% charcoal-stripped fetal bovine serum, Harrill Lab (AID 2283977)
# Text: as §1, with “12” for “6”, “CCTE_Harrill_HTTr_Viability_PRF_DMEM_12hr” for “CCTE_Harrill_HTTr_Viability_PRF_DMEM_6hr”
# Chemicals were tested in MCF7 cells in an eight point dilution series with a twelve hour exposure duration.
# [6] = CCTE_Harrill_HTTr_Viability_PRF_DMEM_24hr: (Pilot) CCTE's 24-hour Cell Viability Assessment for the High-Throughput Transcriptomics (HTTr) Platform, in MCF-7 cells cultured in phenol red-free DMEM + 10% charcoal-stripped fetal bovine serum, Harrill Lab (AID 2283980)
# Text: as §1, with “24” for “6”, “CCTE_Harrill_HTTr_Viability_PRF_DMEM_24hr” for “CCTE_Harrill_HTTr_Viability_PRF_DMEM_6hr”
# (§2) Chemicals were tested in MCF7 cells in an eight point dilution series with a twenty-four hour exposure duration.
# [7] = CCTE_Harrill_HTTr_Apoptosis_DMEM_6hr: (Pilot) CCTE's 6-hour Apoptosis Assessment for the High-Throughput Transcriptomics (HTTr) Platform, in MCF-7 cells cultured in DMEM + 10% fetal bovine serum, Harrill Lab (AID 2283981)
# Summary of the method: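 MCF-7 cells grown in DMEM + 10% FBS were exposed for 6 hours to an eight-point dilution series. CellEvent Caspase 3/7 Green signal was imaged; activity fitted bidirectionally against DMSO.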
# [8] = CCTE_Harrill_HTTr_Apoptosis_DMEM_12hr: (Pilot) CCTE's 12-hour Apoptosis Assessment for the High-Throughput Transcriptomics (HTTr) Platform, in MCF-7 cells cultured in DMEM + 10% fetal bovine serum, Harrill Lab (AID 2283982)
# Summary of the method: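 Caspase-3/7 activity was measured by high-content imaging (CellEvent Caspase 3/7 Green) after a 12-hour exposure of MCF-7 cells grown in DMEM with 10% FBS. Eight-point concentration series, fitted bidirectionally against vehicle.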
# [9] = CCTE_Harrill_HTTr_Apoptosis_DMEM_24hr: (Pilot) CCTE's 24-hour Apoptosis Assessment for the High-Throughput Transcriptomics (HTTr) Platform, in MCF-7 cells cultured in DMEM + 10% fetal bovine serum, Harrill Lab (AID 2283983)
# Text: This is a cell-based assay that evaluates apoptosis using high content imaging to evaluate activation of caspase-3/7 using the CellEvent Caspase 3/7 Green detection reagent in 384-well format.One of seven assay components measured from the CCTE_Harrill_HTTr_Apoptosis assay. This was part of a pilot experiment. This is a cell-based assay that evaluates apoptosis in MCF-7 cells cultured in DMEM + 10% fetal bovine serum. High content imaging is used to evaluate activation of caspase-3/7 using the CellEvent Caspase 3/7 Green detection reagent. Measurements are taken at 24 hours after chemical dosing in 384-well format.The assay component endpoint CCTE_Harrill_HTTr_Apoptosis_DMEM_24hr was analyzed with bidirectional fitting relation to DMSO as the negative control and baseline of activity. Using a type of viability reporter, gain-of-signal activity can be used to evaluate activation of caspase-3/7 using the CellEvent Caspase 3/7 Green detection reagent to understand changes in apoptosis. To generalize the intended target to other relatable targets, this assay endpoint is annotated to cell cycle, where the subfamily is apoptosis.
# as §2
# [10] = TOX21_TR_RXR_BLA_Antagonist_Followup_viability: Viability Assessment in the Tox21 Thyroid Hormone Receptor beta Retinoid X Receptor alpha (RXRa) Antagonism Beta-lactamase (BLA) Follow-Up Assay (AID 2283979; active = hit-call score of the fitted dose curve at least 0.9, where 1 is the maximum)
# Summary of the method: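 RXRa-bla HEK293T cells (2,500/well, phenol red-free DMEM, 2% charcoal-stripped FBS) were attached 5 h, then exposed to compounds at 11 concentrations in triplicate for 16 h at 37C. Viability measured by CellTiter-Glo ATP luminescence, bidirectional fitting versus DMSO.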
smiles,measurement,setting,value
CC(C)CCCCCCc1ccc(O)cc1,outcome,[1],inactive
same,AC50,[2],55.5 µM (active)
same,AC50,[3],69.4 µM (active)
same,AC50,[4],55.7 µM (active)
same,AC50,[5],69.2 µM (active)
same,AC50,[6],64.3 µM (active)
same,outcome,[7],inactive
same,AC50,[8],63.2 µM (active)
same,AC50,[9],77.5 µM (active)
Cc1nn(C)c(Oc2ccccc2)c1C=NOCc1ccc(C(=O)OC(C)(C)C)cc1,outcome,[1],inactive
same,outcome,[2],inactive
same,outcome,[3],inactive
same,outcome,[4],inactive
same,outcome,[5],inactive
same,outcome,[6],inactive
same,outcome,[7],inactive
same,outcome,[8],inactive
same,outcome,[9],inactive
N[C@@H](Cc1cc(I)c(Oc2ccc(O)c(I)c2)c(I)c1)C(=O)O,outcome,[1],inactive
same,outcome,[2],inactive
same,outcome,[3],inactive
same,outcome,[4],inactive
same,outcome,[5],inactive
same,outcome,[6],inactive
same,outcome,[7],inactive
same,outcome,[8],inactive
same,outcome,[9],inactive
CC(=O)[C@H]1CC[C@H]2[C@@H]3CCC4=CC(=O)CC[C@]4(C)[C@H]3CC[C@]12C,outcome,[10],inactive
S=C([S-])NCCNC(=S)[S-].[Mn+2],outcome,[1],inactive
same,outcome,[2],inactive
same,outcome,[3],inactive
same,outcome,[4],inactive
same,outcome,[5],inactive
same,outcome,[6],inactive
same,outcome,[7],inactive
same,outcome,[8],inactive
same,outcome,[9],inactive
CC(C)(c1ccc(O)cc1)c1ccc(O)cc1,outcome,[1],inactive
same,outcome,[2],inactive
same,outcome,[3],inactive
same,outcome,[4],inactive
same,outcome,[5],inactive
same,outcome,[6],inactive
same,outcome,[7],inactive
same,outcome,[8],inactive
same,outcome,[9],inactive
C=CCOC(Cn1ccnc1)c1ccc(Cl)cc1Cl (stereo unspecified),outcome,[1],inactive
same,outcome,[2],inactive
same,outcome,[3],inactive
same,outcome,[4],inactive
same,outcome,[5],inactive
same,outcome,[6],inactive
same,outcome,[7],inactive
same,outcome,[8],inactive
same,outcome,[9],inactive
C[C@]12C[C@H](O)[C@H]3[C@@H](CCC4=CC(=O)CC[C@@]43C)[C@@H]1CC[C@@H]2C(=O)CO,outcome,[10],inactive
C[C@]12CC[C@@H]3c4ccc(O)cc4C[C@@H](CCCCCCCCCS(=O)CCCC(F)(F)C(F)(F)F)[C@H]3[C@@H]1CC[C@@H]2O (stereo partly specified),outcome,[1],inactive
same,outcome,[2],inactive
same,outcome,[3],inactive
same,outcome,[4],inactive
same,outcome,[5],inactive
same,outcome,[10],inactive
same,outcome,[6],inactive
same,outcome,[7],inactive
same,outcome,[8],inactive
same,outcome,[9],inactive

# Source: PubChem BioAssay (EPA / NIEHS)
